For eight compounds, growth results are on record in PubChem BioAssay (NCI).

Test systems include HCT-15 colon; HT29 colon; SNB-75 CNS; SNB-19 CNS; U251 CNS; PC-3 prostate; SK-MEL-5 melanoma; UACC-62 melanoma; LOX IMVI melanoma; SK-MEL-28 melanoma; SK-MEL-2 melanoma; EKVX NSCLC; SN12C renal; UO-31 renal; TK-10 renal; ACHN renal; A498 renal; CCRF-CEM leukemia; MOLT-4 leukemia; CAKI-1 renal.
What all share (assay): NCI-60 one-dose screen, 48 h (100 = growth as untreated, 0 = no growth, -100 = all killed)
What all share (details): 10 µM unless noted

This is part of a sample that, as a whole, favours compounds with a hit. Of some 83,000 tested, about 20% had one in any assay.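 Percent growth is the endpoint: 0 to 100 indicates growth inhibition (40 means 60% inhibition), 0 means no net growth, and negative values indicate cell death.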 Unmarked numbers belong to inactive results. Calls of active or inactive are those of the source. Rule for the calls: active = growth percent below 10; inactive = the rest.

For `O=C(NNc1nc2cc(F)c(F)cc2n2cccc12)c1cnccn1`, the growth was 13.9% with HCT-15 colon; 36.8% with HT29 colon; 54.7% with SNB-75 CNS; 31.5% in the test with SNB-19 CNS; 26.4% with U251 CNS; 29.4% in the test on PC-3 prostate. The growth was 29.3% with SK-MEL-5 melanoma; 22.2% in the test on UACC-62 melanoma; 11.4% in the test with LOX IMVI melanoma; 36% with SK-MEL-28 melanoma; 46.2% with SK-MEL-2 melanoma; 17% with EKVX NSCLC. Further, the growth was 39% in the test with SN12C renal; 23.3% with UO-31 renal; 49.3% in the test on TK-10 renal; 17.6% with ACHN renal; 43.6% in the test on A498 renal; 14.4% with CCRF-CEM leukemia. The growth in the test with MOLT-4 leukemia is 7.98% (active).

Turning to `COc1cc2nc(Cl)nc(Nc3cccc(C4=Nc5c(N)nc(N)nc5NC(c5ccc(F)cc5)C4)c3)c2cc1OC` (stereo unspecified), the growth is 0.163% (active) in the test on HCT-15 colon; 9.87% (active) with HT29 colon; 85.9% with SNB-75 CNS; 31.7% in the test on SNB-19 CNS; -22% (active) in the test with U251 CNS; 59.9% in the test with PC-3 prostate. Further, the growth in the test on SK-MEL-5 melanoma was 67.1%; with UACC-62 melanoma, 93%; with LOX IMVI melanoma it was -53.6% (active); in the test with SK-MEL-28 melanoma it was 94.6%; with SK-MEL-2 melanoma, 86%; in the test with EKVX NSCLC, 89.6%. The growth is 81.9% with SN12C renal; 91.8% in the test on UO-31 renal; 112% in the test with TK-10 renal; 97.3% with ACHN renal; 77.9% with A498 renal; 5.4% (active) in the test with CCRF-CEM leukemia.

As to `COc1ccc(/C=C(\C#N)C(=O)N2c3ccccc3Sc3ccc(SC)cc32)cc1F`, the growth in the test with HCT-15 colon was 94.9%; in the test with HT29 colon, 103%; in the test on SNB-75 CNS it was 87.6%; in the test on SNB-19 CNS it was 90.4%; in the test with U251 CNS, 92.9%; in the test on PC-3 prostate, 88.9%. Also, the growth in the test with SK-MEL-5 melanoma is 93%; with UACC-62 melanoma, 71.3%; with LOX IMVI melanoma, 88.8%; in the test on SK-MEL-28 melanoma, 98.9%; in the test on SK-MEL-2 melanoma, 96.2%; with EKVX NSCLC, 97.8%. In addition, the growth was 99.4% in the test on SN12C renal; 76.2% in the test with UO-31 renal; 97.1% in the test on TK-10 renal; 88.5% in the test on ACHN renal; 79.5% with A498 renal; 93.9% in the test on CCRF-CEM leukemia. Moreover, in the test with MOLT-4 leukemia, the growth was 82.9%.

Consider `CS(=O)(=O)Nc1cc(-c2ccc3ncc(C#N)c(N[C@H](CO)c4ccccc4)c3c2)cnc1Cl`, for which the growth is 36.7% with HCT-15 colon; 74.3% in the test with HT29 colon; 36% with SNB-75 CNS; 41.7% with SNB-19 CNS; 36.1% in the test with U251 CNS; 32.7% in the test on PC-3 prostate. For the same compound, the growth in the test on SK-MEL-5 melanoma was -77.3% (active); with UACC-62 melanoma, 13.7%; in the test with LOX IMVI melanoma, 26.9%; in the test with SK-MEL-28 melanoma it was 35.2%; in the test with SK-MEL-2 melanoma, 10.3%; in the test on EKVX NSCLC, 66.9%. In addition, the growth in the test on SN12C renal was 31.1%; in the test on UO-31 renal, 43.4%; with TK-10 renal, 34.8%; with ACHN renal, 81.4%; in the test with CAKI-1 renal it was 33.3%; in the test on A498 renal it was 7.35% (active). The growth with MOLT-4 leukemia was 14.7%.

For the compound `COc1cc(-c2nn(C(C)(C)C)cc2-c2ccnc(NCCCNS(=O)(=O)c3ccc(F)cc3)n2)ccc1Cl`, the growth was 59.7% in the test with HCT-15 colon; 73.2% in the test with HT29 colon; 48.1% in the test on SNB-75 CNS; 92.9% in the test with SNB-19 CNS; 89.3% with U251 CNS; 51.5% in the test with PC-3 prostate. For the same compound, the growth was 85% in the test with SK-MEL-5 melanoma; 72.2% with UACC-62 melanoma; 74.8% in the test on LOX IMVI melanoma; 89.8% in the test with SK-MEL-28 melanoma; 86.9% in the test on SK-MEL-2 melanoma; 39% with EKVX NSCLC. In addition, the growth was 52.5% in the test with SN12C renal; 42.3% in the test with UO-31 renal; 68.8% with TK-10 renal; 83.6% with ACHN renal; 25% in the test with CAKI-1 renal; 51.9% in the test with A498 renal. Also, in the test on MOLT-4 leukemia, the growth was 49.5%.

`CN1CCN(c2ccc(/C=N/Nc3nc4ccccc4c(=O)n3-c3ccccc3)cc2)CC1`: the growth with HCT-15 colon is 99.2%; in the test with HT29 colon, 100%; in the test with SNB-75 CNS, 95.5%; with SNB-19 CNS, 105%; with U251 CNS it was 102%; with PC-3 prostate, 93.2%. Also, the growth in the test on SK-MEL-5 melanoma is 92.4%; in the test on UACC-62 melanoma it was 101%; in the test on LOX IMVI melanoma, 122%; in the test with SK-MEL-28 melanoma, 103%; in the test with SK-MEL-2 melanoma it was 107%; with EKVX NSCLC, 100%. For the same compound, the growth in the test on SN12C renal was 103%; in the test on UO-31 renal, 95.5%; in the test with TK-10 renal, 91.3%; in the test on ACHN renal, 108%; in the test on A498 renal, 89.8%; in the test on CCRF-CEM leukemia it was 105%. The growth in the test with MOLT-4 leukemia was 104%.

For the compound `Nc1nc(Nc2ccccc2SSc2ccccc2Nc2nc(N)nc(-c3ccc4ccccc4c3)n2)nc(-c2ccc3ccccc3c2)n1`, the growth with HCT-15 colon is 66.9%; in the test with HT29 colon it was 102%; in the test with SNB-75 CNS, 45.9%; in the test on SNB-19 CNS, 92.9%; in the test with U251 CNS, 45.7%; in the test with PC-3 prostate, 45.5%. Besides, the growth in the test with SK-MEL-5 melanoma was 92.3%; in the test with UACC-62 melanoma, 85%; in the test with LOX IMVI melanoma, -70.7% (active); in the test with SK-MEL-28 melanoma, 102%; in the test with SK-MEL-2 melanoma, 99.4%; in the test with EKVX NSCLC, 44.7%. The growth in the test with SN12C renal was 70%; with UO-31 renal it was -19.1% (active); with TK-10 renal, 117%; in the test on ACHN renal it was 69.5%; with CAKI-1 renal it was 35%; with A498 renal, 94%. In addition, the growth with MOLT-4 leukemia is 62.5%.

For the compound `Nc1nc(Nc2ccccc2SSc2ccccc2Nc2nc(N)nc(-c3cccc(Br)c3)n2)nc(-c2cccc(Br)c2)n1`, the growth is 50.8% in the test with HCT-15 colon; 108% in the test with HT29 colon; 53.9% in the test with SNB-75 CNS; 25.4% in the test with SNB-19 CNS; -43.9% (active) with U251 CNS; 34.7% in the test with PC-3 prostate. Also, the growth in the test with SK-MEL-5 melanoma is 91.2%; in the test on UACC-62 melanoma it was 88.3%; in the test on LOX IMVI melanoma it was -62.1% (active); in the test with SK-MEL-28 melanoma, 98.9%; in the test with SK-MEL-2 melanoma, 109%; in the test on EKVX NSCLC, 42.8%. Moreover, the growth in the test on SN12C renal was 63.7%; in the test on UO-31 renal it was -7.87% (active); in the test on TK-10 renal, 104%; in the test on ACHN renal, 50.1%; with CAKI-1 renal, 21.6%; with A498 renal it was 72%. Besides, in the test on MOLT-4 leukemia, the growth was 52%.
